Reference: PubChem BioAssay (NCATS)
Results filed as inconclusive are left out. Values without a mark were called inactive. Calls of active or inactive are those of the source. The call rests on the fitted dose curve; in most records, active means well fitted inhibition curve with a large enough effect in the repeat runs; inconclusive means weak or mixed curves; inactive means no such curve, though single readings can be large or run the other way.

target: Cytochrome P450 2C9 (Homo sapiens) (UniProt P11712); assay: Cytochrome P450 family 2 subfamily C member 9 (CYP2C9) small molecule antagonists: luciferase biochemical (cell-free) qHTS assay (AID 1645842); conditions: P450-Glo CYP2C9 enzyme assay, luciferin luminescence; series mostly up to 57.4 µM; activity change, negative = inhibition: at the top concentration; further: nearly all actives have a fitted effect of over 55% in size
Method in brief: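 P450-Glo CYP2C9 system: proluciferin substrate with enzyme in mix containing 0.4% BSA, 10 min at room temperature, then NADPH regeneration solution added and incubated 1 h at 37C. Detection reagent stopped reaction; luminescence read after 20 min as RLU.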
On the % scale 0 is the no-effect control and ±100 the full control effect; potency means the concentration at half of the fitted maximal effect.

Cytochrome P450 2C9 (Homo sapiens), sequence (P11712 whole entry, looked up): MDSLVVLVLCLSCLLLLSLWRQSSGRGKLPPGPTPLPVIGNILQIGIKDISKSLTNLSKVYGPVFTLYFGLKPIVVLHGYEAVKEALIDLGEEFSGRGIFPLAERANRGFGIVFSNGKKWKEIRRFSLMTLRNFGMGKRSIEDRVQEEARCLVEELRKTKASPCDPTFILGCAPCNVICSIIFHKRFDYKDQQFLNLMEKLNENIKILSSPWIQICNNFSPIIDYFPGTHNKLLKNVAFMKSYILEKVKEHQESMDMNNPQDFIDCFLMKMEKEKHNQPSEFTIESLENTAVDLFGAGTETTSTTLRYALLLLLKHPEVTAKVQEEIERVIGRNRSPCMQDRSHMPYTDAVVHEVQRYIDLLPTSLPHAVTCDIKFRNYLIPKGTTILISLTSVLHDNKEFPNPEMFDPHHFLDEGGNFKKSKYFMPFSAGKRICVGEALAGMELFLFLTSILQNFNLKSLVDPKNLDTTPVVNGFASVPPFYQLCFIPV

| Compound | Potency | activity change, negative = inhibition |
| --- | --- | --- |
| O=C(Nc1ccccc1)N1CCN(Cc2ccc3ccccc3n2)CC1 | 10.7 µM (active) | – |
| COc1ncc2cc(C(=O)Nc3cc(C(=O)NCc4cccc(Cl)c4)ccc3Cl)c(=O)[nH]c2n1 | 19 µM (active) | – |
| CC(=O)N1CCN(C(=O)Cc2ccc(Nc3ncc(F)c(Nc4ccc(C(=O)Nc5ccccc5Cl)cc4)n3)cc2)CC1 | 0.477 µM (active) | – |
| CC(C)(C)Nc1nc2cc(Cl)c(Cl)cc2nc1S(C)(=O)=O | 5.35 µM (active) | – |
| C#CCN(Cc1cc2c(=O)[nH]c(C)nc2cc1Br)c1ccc(C(=O)NCc2cccnc2)cc1 | 3.01 µM (active) | – |
| COc1cc2ncnc(N3CCC(Oc4cnc5ccccc5n4)C3)c2cc1OC (centres undefined) | 10.7 µM (active) | – |
| CCO[C@@H]1OC(=O)C[C@@H]1NC(=O)[C@@H]1CCCN1C(=O)[C@@H](NC(=O)c1ccc(N)c(Cl)c1)C(C)(C)C | – | -28.7% |
| COc1cc2nc(N3CCC(N4CCCCC4)CC3)nc(NC3CCCCCC3)c2cc1OC | – | 25% |
| COc1cc(N)c(Cl)cc1C(=O)NC[C@@H]1CCN2CCC[C@@H]12 | 9.52 µM (active) | – |
| Cc1nc2sc(C(=O)NCc3ccncc3)c(N)c2c(C)c1Cl | – | 3.34% |
| CCOc1cc(CC(=O)NC(CC(C)C)c2ccccc2N2CCCCC2)ccc1C(=O)O (centres undefined) | – | -6.61% |
| C=CC(=O)Nc1cccc(CN2C(=O)N(c3c(Cl)c(OC)cc(OC)c3Cl)Cc3cnc(NCCCCN(CC)CC)nc32)c1 | 8.49 µM (active) | – |
| CN(C)c1nc(NC2CCC(NCCc3ccc(Br)cc3OC(F)(F)F)CC2)nc2ccccc12 (centres undefined) | 7.56 µM (active) | – |
| CCCCCCOc1cc2c(cc1N(C)c1ncc(C(=O)O)cn1)C(C)(C)CCC2(C)C | – | -2.46% |
| NC1CCC(Nc2cc(-c3cccc(NCc4cccc(F)c4)n3)c(Cl)cn2)CC1 (centres undefined) | 2.13 µM (active) | – |
| Cc1oc2ccccc2c1CNC(=O)NCc1cccs1 | – | -9.75% |
| CC(C)(C#N)c1ccc(N2C(=O)OCc3cnc4ccc(-c5cnc6ccccc6c5)cc4c32)cc1 | 2.68 µM (active) | – |
| Cc1onc(C(=O)N2CCN(C(c3ccc(Cl)cc3)c3ccc(Cl)cc3)CC2)c1[N+](=O)[O-] | 5.35 µM (active) | – |
| CCOC(=O)c1cc(C#N)c(N2CCC(C(=O)NS(=O)(=O)Cc3ccccc3)CC2)nc1C | 2.68 µM (active) | – |
| Cc1ccc(C(=O)Nc2noc3ccccc23)cc1 | 16.9 µM (active) | – |

| Compound | Potency | activity change, negative = inhibition |
| --- | --- | --- |
| O=C(NCc1ccccn1)Nc1nnc(-c2ccco2)o1 | – | -3.48% |
| CC(C)(C)NCCCNC(=O)c1cccc(Br)c1 | – | -3.09% |
| c1ccc(N2CCN(CCc3nn[nH]n3)CC2)cc1 | 9.52 µM (active) | – |
| NC(=O)Nc1cc(-c2cccc(F)c2)sc1C(=O)NC1CCCNC1 (centres undefined) | – | -4.67% |
| O=C(O)C1CN(Cc2ccc(-c3nc4cc(Cc5ccccc5F)ccc4s3)c(F)c2)C1 | – | -11.3% [at 11.5 µM] |
| O=C(O)[C@@H]1C[C@H]2C[C@@H](CCc3nn[nH]n3)CC[C@H]2CN1 | – | 0.686% |
| CC(C)C(CO)Nc1nc(Nc2cc(N)cc(Cl)c2)c2ncn(C(C)C)c2n1 (centres undefined) | 0.536 µM (active) | – |
| CC(C)(C)c1ccc(S(=O)(=O)NCc2ccc(C(=O)Nc3cccnc3)cc2)cc1 | 12 µM (active) | – |
| COC(=O)CCSCc1ccc(-c2onc(C)c2NC(=O)OC(C)c2ccccc2Cl)cc1 (centres undefined) | 1.51 µM (active) | – |
| CCCN1CCN(c2ccc(C(=O)NC3(C(=O)NCC#N)CCCCC3)cc2)CC1 | – | 3.71% |
| O=C(O)c1ccccc1NC(=O)N1CCC(c2ccccc2C(F)(F)F)CC1 | 0.849 µM (active) | – |
| CC1CCN(C(=O)CC#N)CC1N(C)c1ncnc2[nH]ccc12 (centres undefined) | 23.9 µM (active) | – |
| Cc1cccc(Oc2cnc(=O)[nH]c2)c1 | – | -2.38% |
| O=S(=O)(NCC1CC1)c1ccc(Nc2nccc(N3CCCc4cc(O)ccc43)n2)cc1 | 1.07 µM (active) | – |
| NC(=O)c1cnc(NCCc2ccc(O)c(Cl)c2)nc1NCc1ccccc1 | 6.74 µM (active) | – |
| CNCc1ccc(-c2cc(-c3nc(-c4ccc(S(=O)(=O)C(C)C)cc4)cnc3N)on2)cc1 | 2.13 µM (active) | – |
| Cc1cc(OCc2nnc(SC3CCCC3)n2-c2cccnc2)ccc1-c1ccc(S(C)(=O)=O)cc1 | 8.49 µM (active) | – |
| CCc1cc(CN2CC(C(=O)O)C2)sc1-c1noc(-c2ccc(Oc3ccccc3)cc2)n1 | – | -6.59% [at 23.9 µM] |
| O=C(O)c1cccc(S(=O)(=O)N2CCc3ccccc3C2)c1 | – | -1.71% |
